Reference: the supplement of paper PMC12819154, “High-throughput peptide-centric local stability assay extends protein–ligand identification to membrane proteins, tissues and bacteria” (Nature Structural & Molecular Biology, 2025)

compound: CN[C@@H]1C[C@H]2O[C@@](C)([C@@H]1OC)n1c3ccccc3c3c4c(c5c6ccccc6n2c5c31)C(=O)NC4 [staurosporine]; experiment: log2 fold change of tryptic peptide abundance, ligand vs vehicle (limited proteolysis) (log2 ratio); higher = more trypsin-susceptible (destabilized); details: ligand concentration: 20 uM; sample: mouse liver crude lysate; replicate design: treated separately

Chain of UniProt A2A8Z1 (A2A8Z1 whole entry): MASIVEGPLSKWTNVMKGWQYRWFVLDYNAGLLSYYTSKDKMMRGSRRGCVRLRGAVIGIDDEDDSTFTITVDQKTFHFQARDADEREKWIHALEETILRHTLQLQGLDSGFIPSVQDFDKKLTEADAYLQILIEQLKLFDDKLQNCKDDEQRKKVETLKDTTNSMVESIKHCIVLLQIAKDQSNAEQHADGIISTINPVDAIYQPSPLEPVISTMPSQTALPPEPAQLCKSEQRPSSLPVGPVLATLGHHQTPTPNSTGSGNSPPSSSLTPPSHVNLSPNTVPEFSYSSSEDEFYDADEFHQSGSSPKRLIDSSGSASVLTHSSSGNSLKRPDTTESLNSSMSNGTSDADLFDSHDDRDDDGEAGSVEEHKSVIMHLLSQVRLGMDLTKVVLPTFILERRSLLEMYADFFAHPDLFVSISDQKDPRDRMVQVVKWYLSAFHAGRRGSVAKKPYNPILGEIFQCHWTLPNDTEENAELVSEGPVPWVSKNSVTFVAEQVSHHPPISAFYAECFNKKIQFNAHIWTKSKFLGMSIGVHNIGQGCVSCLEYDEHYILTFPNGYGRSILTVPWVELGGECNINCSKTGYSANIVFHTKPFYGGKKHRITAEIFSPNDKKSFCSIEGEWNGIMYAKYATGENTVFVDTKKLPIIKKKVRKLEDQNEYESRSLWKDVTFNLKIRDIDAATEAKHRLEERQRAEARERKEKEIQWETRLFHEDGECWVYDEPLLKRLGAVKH
Chain of UniProt Q61578 (Q61578 whole entry): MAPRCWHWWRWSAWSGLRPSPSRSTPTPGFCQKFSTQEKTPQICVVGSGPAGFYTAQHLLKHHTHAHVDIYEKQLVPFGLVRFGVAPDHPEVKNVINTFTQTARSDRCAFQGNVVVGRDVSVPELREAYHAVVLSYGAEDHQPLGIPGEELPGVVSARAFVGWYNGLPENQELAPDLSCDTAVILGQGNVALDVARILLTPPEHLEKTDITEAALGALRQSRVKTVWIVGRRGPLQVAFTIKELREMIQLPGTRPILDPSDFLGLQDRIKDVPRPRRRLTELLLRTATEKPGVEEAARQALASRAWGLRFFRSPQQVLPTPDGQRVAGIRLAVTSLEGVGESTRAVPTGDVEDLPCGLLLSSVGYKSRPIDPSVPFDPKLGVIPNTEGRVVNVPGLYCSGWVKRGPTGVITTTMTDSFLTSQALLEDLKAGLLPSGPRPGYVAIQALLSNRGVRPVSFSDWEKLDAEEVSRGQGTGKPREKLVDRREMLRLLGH
Chain of UniProt Q8R1Q8 (Q8R1Q8 whole entry): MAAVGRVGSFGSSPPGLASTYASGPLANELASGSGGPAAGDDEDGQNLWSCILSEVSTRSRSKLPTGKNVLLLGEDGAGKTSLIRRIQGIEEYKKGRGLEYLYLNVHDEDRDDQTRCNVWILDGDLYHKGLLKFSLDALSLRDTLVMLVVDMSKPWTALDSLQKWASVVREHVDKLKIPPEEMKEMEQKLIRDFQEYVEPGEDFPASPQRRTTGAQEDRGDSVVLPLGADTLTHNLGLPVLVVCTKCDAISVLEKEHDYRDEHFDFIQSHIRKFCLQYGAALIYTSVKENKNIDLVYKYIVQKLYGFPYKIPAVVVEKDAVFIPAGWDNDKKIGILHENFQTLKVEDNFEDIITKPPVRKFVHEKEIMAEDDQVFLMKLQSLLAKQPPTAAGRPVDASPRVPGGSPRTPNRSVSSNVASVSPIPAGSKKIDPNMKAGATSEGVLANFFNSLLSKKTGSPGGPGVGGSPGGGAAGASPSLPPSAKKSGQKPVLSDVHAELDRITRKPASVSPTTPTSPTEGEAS
Chain of UniProt Q91XU3 (Q91XU3 whole entry): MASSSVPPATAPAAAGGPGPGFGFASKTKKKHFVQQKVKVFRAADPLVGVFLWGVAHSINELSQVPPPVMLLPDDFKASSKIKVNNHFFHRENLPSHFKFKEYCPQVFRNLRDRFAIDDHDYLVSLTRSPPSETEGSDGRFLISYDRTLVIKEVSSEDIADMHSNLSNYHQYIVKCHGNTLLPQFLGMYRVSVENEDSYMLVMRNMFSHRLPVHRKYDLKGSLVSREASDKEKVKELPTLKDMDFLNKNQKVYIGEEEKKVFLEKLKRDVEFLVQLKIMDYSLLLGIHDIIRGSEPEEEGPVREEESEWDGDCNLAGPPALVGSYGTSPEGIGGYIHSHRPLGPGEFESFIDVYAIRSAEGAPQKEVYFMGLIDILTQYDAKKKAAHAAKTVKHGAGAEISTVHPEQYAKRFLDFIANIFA
Chain of UniProt Q61083 (Q61083 whole entry): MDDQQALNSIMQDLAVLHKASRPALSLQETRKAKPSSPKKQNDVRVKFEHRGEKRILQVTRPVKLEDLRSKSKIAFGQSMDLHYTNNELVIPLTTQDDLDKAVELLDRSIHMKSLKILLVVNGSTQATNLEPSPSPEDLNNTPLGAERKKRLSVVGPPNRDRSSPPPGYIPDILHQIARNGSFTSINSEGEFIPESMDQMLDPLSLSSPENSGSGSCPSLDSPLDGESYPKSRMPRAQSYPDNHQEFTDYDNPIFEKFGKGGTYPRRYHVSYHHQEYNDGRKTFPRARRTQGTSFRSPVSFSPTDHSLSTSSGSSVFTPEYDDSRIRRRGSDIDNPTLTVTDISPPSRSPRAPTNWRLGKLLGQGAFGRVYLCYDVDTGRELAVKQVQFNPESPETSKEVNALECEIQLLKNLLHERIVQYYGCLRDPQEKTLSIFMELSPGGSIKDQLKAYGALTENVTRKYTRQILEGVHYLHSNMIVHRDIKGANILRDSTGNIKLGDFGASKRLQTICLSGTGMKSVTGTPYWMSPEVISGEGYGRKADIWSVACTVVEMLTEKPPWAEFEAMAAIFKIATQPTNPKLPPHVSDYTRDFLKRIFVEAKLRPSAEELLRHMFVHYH
Chain of UniProt Q62393 (Q62393 whole entry): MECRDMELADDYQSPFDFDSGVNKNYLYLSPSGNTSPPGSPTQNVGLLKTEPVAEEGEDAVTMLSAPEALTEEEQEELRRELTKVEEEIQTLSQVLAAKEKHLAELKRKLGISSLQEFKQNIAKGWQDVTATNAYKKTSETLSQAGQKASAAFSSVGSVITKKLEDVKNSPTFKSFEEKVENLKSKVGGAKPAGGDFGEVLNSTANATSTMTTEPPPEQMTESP
Chain of UniProt O35099 (O35099 whole entry): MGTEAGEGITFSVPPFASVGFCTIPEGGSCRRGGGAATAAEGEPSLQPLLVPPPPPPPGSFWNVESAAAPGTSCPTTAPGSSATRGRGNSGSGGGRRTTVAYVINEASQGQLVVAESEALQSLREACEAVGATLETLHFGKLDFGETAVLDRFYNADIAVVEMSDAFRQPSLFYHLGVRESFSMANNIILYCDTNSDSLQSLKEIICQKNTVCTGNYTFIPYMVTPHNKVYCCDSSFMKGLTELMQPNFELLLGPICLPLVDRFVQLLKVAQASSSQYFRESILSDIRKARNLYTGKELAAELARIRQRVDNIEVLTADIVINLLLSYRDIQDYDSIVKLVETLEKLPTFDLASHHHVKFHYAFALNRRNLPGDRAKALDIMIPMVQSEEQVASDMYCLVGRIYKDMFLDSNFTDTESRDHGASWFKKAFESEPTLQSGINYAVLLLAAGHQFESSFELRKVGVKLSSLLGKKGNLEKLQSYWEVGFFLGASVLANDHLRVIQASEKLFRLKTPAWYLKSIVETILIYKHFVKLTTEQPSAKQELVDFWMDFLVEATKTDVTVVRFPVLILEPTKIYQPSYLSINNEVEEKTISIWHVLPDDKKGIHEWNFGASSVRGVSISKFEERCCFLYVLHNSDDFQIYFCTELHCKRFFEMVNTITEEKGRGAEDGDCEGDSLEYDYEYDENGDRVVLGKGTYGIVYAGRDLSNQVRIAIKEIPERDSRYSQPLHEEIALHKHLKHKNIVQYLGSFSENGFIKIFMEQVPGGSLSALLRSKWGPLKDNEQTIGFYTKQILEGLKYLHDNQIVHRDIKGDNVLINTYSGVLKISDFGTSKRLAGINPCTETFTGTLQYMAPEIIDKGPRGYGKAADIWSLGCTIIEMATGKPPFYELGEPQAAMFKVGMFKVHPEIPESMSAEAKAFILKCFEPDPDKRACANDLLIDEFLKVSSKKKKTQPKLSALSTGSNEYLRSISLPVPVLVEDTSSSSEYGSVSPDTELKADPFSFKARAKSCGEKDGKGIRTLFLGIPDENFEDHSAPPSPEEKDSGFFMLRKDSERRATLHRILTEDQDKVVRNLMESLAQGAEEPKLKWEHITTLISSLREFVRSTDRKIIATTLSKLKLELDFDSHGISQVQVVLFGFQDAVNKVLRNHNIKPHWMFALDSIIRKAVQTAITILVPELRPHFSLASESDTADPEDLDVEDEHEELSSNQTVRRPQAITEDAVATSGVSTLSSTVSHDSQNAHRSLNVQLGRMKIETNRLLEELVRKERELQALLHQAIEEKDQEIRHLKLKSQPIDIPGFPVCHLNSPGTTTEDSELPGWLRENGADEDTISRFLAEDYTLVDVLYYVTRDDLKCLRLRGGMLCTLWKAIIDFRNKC
Chain of UniProt P14685 (P14685 whole entry): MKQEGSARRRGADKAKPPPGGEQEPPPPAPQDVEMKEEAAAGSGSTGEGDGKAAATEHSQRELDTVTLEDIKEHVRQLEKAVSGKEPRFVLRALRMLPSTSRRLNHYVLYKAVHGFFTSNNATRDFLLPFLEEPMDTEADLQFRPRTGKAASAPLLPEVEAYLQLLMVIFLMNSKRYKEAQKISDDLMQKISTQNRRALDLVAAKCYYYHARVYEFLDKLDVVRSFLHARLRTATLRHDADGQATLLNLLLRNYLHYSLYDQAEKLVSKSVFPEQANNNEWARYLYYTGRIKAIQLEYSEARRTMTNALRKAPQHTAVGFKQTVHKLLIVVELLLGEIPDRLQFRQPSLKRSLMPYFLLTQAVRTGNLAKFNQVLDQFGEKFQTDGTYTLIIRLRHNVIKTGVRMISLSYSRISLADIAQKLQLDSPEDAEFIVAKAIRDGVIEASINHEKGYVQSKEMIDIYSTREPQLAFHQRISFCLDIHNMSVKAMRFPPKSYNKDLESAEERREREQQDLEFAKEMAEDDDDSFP

| Target | log2 fold change |
| --- | --- |
| UniProt Q7TMY8 (peptide sequence: HLGYTLCK, peptide start residue: 3630) | 0.491 |
| UniProt P70268 (peptide sequence: EGMGYGDR, peptide start residue: 805) | -3.03 |
| UniProt Q61083 (peptide sequence: LLGQGAFGR, peptide start residue: 361) | -1.9 |
| UniProt Q61578 (peptide sequence: NVINTFTQTAR, peptide start residue: 94) | 0.834 |
| UniProt Q8BX94 (peptide sequence: TALPAPMFTR, peptide start residue: 62) | 0.84 |
| UniProt Q9D0I9 (peptide sequence: GFDILGIKPVQR, peptide start residue: 648) | 0.372 |
| UniProt Q9Z2A0 (peptide sequence: HIIKENKVPYVTR, peptide start residue: 120) | -2.47 |
| UniProt Q3UYH7 (peptide sequence: SLLEGLLQR, peptide start residue: 423) | -0.733 |
| UniProt Q3UTQ8 (peptide sequence: DIKPENLLISHNDVLK, peptide start residue: 135) | -1.56 |
| UniProt Q9ERK4 (peptide sequence: LLQAFLER, peptide start residue: 707) | 0.291 |
| UniProt Q8VCH6 (peptide sequence: LTQGETLR, peptide start residue: 368) | 0.499 |
| UniProt P14685 (peptide sequence: ISLADIAQK, peptide start residue: 413) | -0.355 |
| UniProt P70236 (peptide sequence: ADDLEPIVELGR, peptide start residue: 50) | -2.01 |
| UniProt Q6PF93 (peptide sequence: LQALLGDNEK, peptide start residue: 573) | -0.345 |
| UniProt Q91XU3 (peptide sequence: VYIGEEEKK, peptide start residue: 252) | -1.32 |
| UniProt Q61268 (peptide sequence: TQAWLQSSR, peptide start residue: 94) | 0.77 |
| UniProt A2A8Z1 (peptide sequence: VVLPTFILERR, peptide start residue: 391) | 0.538 |
| UniProt Q8R1Q8 (peptide sequence: NIDLVYK, peptide start residue: 292) | 0.28 |
| UniProt P53395 (peptide sequence: DRTEPVTGFQK, peptide start residue: 251) | 0.423 |

| Target | log2 fold change |
| --- | --- |
| UniProt O70503 (peptide sequence: IQKPTLDKPSAETFVK, peptide start residue: 242) | 0.192 |
| UniProt Q9DC28 (peptide sequence: FDDKPDYSYLR, peptide start residue: 260) | -0.751 |
| UniProt Q8C4X2 (peptide sequence: DVKPENFLIGRPGNK, peptide start residue: 162) | -1.22 |
| UniProt P30561 (peptide sequence: HKLDFTPIGCDAK, peptide start residue: 285) | -1.1 |
| UniProt P70697 (peptide sequence: FALPYIR, peptide start residue: 232) | 0.384 |
| UniProt Q9EP53 (peptide sequence: SHLLQQNQR, peptide start residue: 890) | -0.636 |
| UniProt Q64459 (peptide sequence: ALLSPTFTSGK, peptide start residue: 131) | -0.273 |
| UniProt Q62393 (peptide sequence: GWQDVTATNAYK, peptide start residue: 125) | 0.581 |
| UniProt Q920L1 (peptide sequence: VAPLVQSLCAK, peptide start residue: 402) | 0.439 |
| UniProt E9Q3L2 (peptide sequence: ACLSALSEVK, peptide start residue: 1763) | -0.812 |
| UniProt O35099 (peptide sequence: YLHDNQIVHR, peptide start residue: 800) | -3.12 |
| UniProt Q9EPJ9 (peptide sequence: DVTTFFSGK, peptide start residue: 289) | 0.513 |
| UniProt Q91XD8 (peptide sequence: LQALQPSDLGPR, peptide start residue: 75) | -0.916 |
| UniProt Q01705 (peptide sequence: QWTQQHLDAADLR, peptide start residue: 1832) | -0.742 |
| UniProt Q5EG47 (peptide sequence: DLKPENVLLDAHMNAK, peptide start residue: 150) | -4.22 |
| UniProt Q9R257 (peptide sequence: FATVEVTDKPVDEALR, peptide start residue: 41) | -0.672 |
| UniProt P22907 (peptide sequence: ELENALEKNEVDLVVHSLK, peptide start residue: 80) | -0.802 |
| UniProt O89023 (peptide sequence: VNTEFMK, peptide start residue: 339) | -0.234 |
| UniProt P08226 (peptide sequence: LQAEIFQAR, peptide start residue: 262) | 0.428 |
